# Measured values from PubChem BioAssay.
# Records with an inconclusive call do not appear. The source made the active and inactive calls. Rule as the data show it, unless noted: active = inhibition above about 80%; inactive = the rest.
# Key:
# [1] = growth inhibition of DIPG glioma cells, dose response, cell-based, SU-DIPG-XVII, MIPE5.0, CellTiter-Glo, qHTS (AID 1347060; cut-off not given, nearly all actives have AC50 up to about 26 µM;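 also: cells exposed to compound for 48 hours before viability readout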); details: SU-DIPG-XVII viability, CellTiter-Glo ATP luminescence
# [2] = growth inhibition of DIPG glioma cells, dose response, cell-based, SU-DIPG-XIII, MIPE5.0, CellTiter-Glo, qHTS (AID 1347064; cut-off not given, nearly all actives have AC50 up to about 23 µM;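 also: cells exposed to compound for 48 hours before the viability read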); details: SU-DIPG-XIII viability, CellTiter-Glo ATP luminescence
# [3] = viability loss in pontine glioma line – cell-based, SU-DIPG-XXV, MIPE5.0, CellTiter-Glo, qHTS, dose response (AID 1347065; cut-off not given, nearly all actives have AC50 up to about 26 µM;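 also: cells exposed to compound for 48 hours before ATP readout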); details: CellTiter-Glo ATP luminescence
# [4] = JHH-DIPG-1 glioma cell viability, MIPE5.0 library, CellTiter-Glo luminescence, qHTS (AID 1347067; cut-off not given, nearly all actives have AC50 up to about 26 µM;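 also: cells exposed to compound for 48 hours before readout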); details: JHH-DIPG-1 glioma viability, CellTiter-Glo ATP luminescence
# [5] = SU-DIPG-XXV glioma cell viability, MIPE5.0 library, qHTS (AID 1347068; cut-off not given, nearly all actives have IC50 up to about 30 µM;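 also: cells exposed to compound for 48 hours before viability readout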)
# [6] = LFS_MB_P medulloblastoma growth inhibition, cell-based, chromothripsis tumors, cisplatin or BGB combos (AID 1671449); details: LFS_MB_P medulloblastoma cells;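 also: cells exposed for 96 hours; 0% = vehicle DMSO and 100% = killing by high DMSO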
# [7] = HDN33 neuroblastoma growth inhibition, cell-based, chromothripsis tumors, cisplatin or BGB combos (AID 1671450); details: HDN33 neuroblastoma cells, stronger effect = higher value;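 also: cells exposed to compound for four days; 0% = vehicle DMSO and 100% = cell killing by high DMSO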
# [8] = ICB984 medulloblastoma cell growth inhibition, synergistic combos for chromothripsis tumors, cisplatin or BGB combos (AID 1671451; call rule not given here;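 also: cells exposed for 96 hours before readout; 0% = vehicle DMSO and 100% = killing by high DMSO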); details: ICB984 medulloblastoma cells, drug combinations, stronger effect = higher value
# [9] = LFS_MB_1R medulloblastoma cell growth inhibition, synergistic combos for chromothripsis tumors, cisplatin or BGB combos (AID 1671452); details: LFS_MB_1R medulloblastoma cells, stronger effect = higher value;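 also: cells exposed for 96 hours before readout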
# [10] = HTB85 osteosarcoma cell growth inhibition, synergistic combos for chromothripsis tumors, BGB or cisplatin IC20 combos (AID 1671453); details: HTB85 osteosarcoma cells, drug combinations, stronger effect = higher value;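 also: cells exposed for 96 hours before readout; 0% = vehicle DMSO and 100% = high DMSO killing control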
# [11] = CRL2098 osteosarcoma cell growth inhibition, synergistic combos for chromothripsis tumors, BGB or cisplatin IC20 combos (AID 1671454); details: CRL2098 osteosarcoma cells, drug combinations, stronger effect = higher value;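 also: cells exposed for 96 h before readout; 0% = vehicle DMSO and 100% = killing by high DMSO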
# [12] = HD-MB03 medulloblastoma cell growth inhibition, synergistic combos for chromothripsis tumors, BGB or cisplatin IC20 combos (AID 1671455; in the data active = inhibition above about 83%;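 also: 0% = vehicle DMSO and 100% = high DMSO as cytotoxic control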); details: HD-MB03 medulloblastoma cells, stronger effect = higher value
# [13] = UWB1.289 ovarian carcinoma cell growth inhibition, synergistic combos for chromothripsis tumors, BGB or cisplatin combos (AID 1671456); details: UWB1.289 ovarian carcinoma cells, stronger effect = higher value;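 also: cells exposed to compound for four days; 0% = vehicle DMSO and 100% = killing by high DMSO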
# [14] = MDA-MB-436 breast carcinoma cell growth inhibition, synergistic combos for chromothripsis tumors, BGB or cisplatin combos (AID 1671458; call rule not given here;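 also: cells exposed for 96 hours; 0% = vehicle DMSO and 100% = killing by high DMSO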); details: MDA-MB-436 breast carcinoma growth inhibition, drug combinations, stronger effect = higher value
# [15] = growth inhibition of BT084 medulloblastoma cells, cell-based, ICGC_MB145, cisplatin and BGB IC40 combos (AID 1671461); details: drug combinations, stronger effect = higher value;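 also: cells exposed to drugs for 96 hours; 0% = vehicle DMSO and 100% = high DMSO full killing control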
# [16] = growth inhibition of RCMB18 medulloblastoma cells, cell-based, cisplatin and BGB IC40 combos (AID 1671462); details: stronger effect = higher value;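 also: cells exposed to compound for four days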
# [17] = growth inhibition of CRL1545 osteosarcoma cells, cell-based, cisplatin and BGB IC20 combos (AID 1671464); details: stronger effect = higher value;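 also: cells exposed to compound for 96 hours before readout; 0% = vehicle DMSO and 100% = high DMSO killing control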
# [18] = sensitizers of A549 cells to miR-34 induction, primary screen, imaging, A549 dox-inducible miR-34, nuclei and caspase counts (AID 1347080;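 active = compounds whose cell count with miR-34 switched on is under 0.7 times the count with it off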); details: A549 miR-34 inducible, Hoechst nuclei count, 48 h
# [19] = survival rescue of mitochondrial mutant cells in low glucose, primary screen, MELAS cybrids, Rieske KO mouse fibroblasts, CellTiter-Glo (AID 1508586;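 active = mean z-score across replicates of 1.96 or higher in either the MELAS or the Rieske mutant cell line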;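 also: z relative to plate mean and SD of compound and empty wells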)
# [20] = measured here: combination with BGB IC40, at 0.05 µM
# [21] = measured here: with BGB IC20 combination, at 0.5 µM
# [22] = measured here: with cisplatin IC20 combination, at 0.5 µM
# [23] = measured here: combination with cisplatin, at 0.5 µM
compound,measurement,setting,value
CN(C)C/C=C/C(=O)Nc1ccc(C(=O)Nc2cccc(Nc3ncc(Cl)c(-c4c[nH]c5ccccc45)n3)c2)cc1,AC50,[1],263 nM (active)
same,AC50,[2],209 nM (active)
same,AC50,[3],209 nM (active)
same,AC50,[4],263 nM (active)
same,IC50,[5],295 nM (active)
same,inhibition,"[6]; at 0.5 µM, stronger effect = higher value",-12.9% (inactive)
same,inhibition,"[6]; measured here: combination with BGB IC20, at 0.005 µM",-29.1%
same,inhibition,"[6]; measured here: combination with BGB IC40, at 0.005 µM",-64.8%
same,inhibition,[6]; [20],7.86%
same,inhibition,"[6]; measured here: combination with cisplatin, at 0.5 µM, stronger effect = higher value",-42.5%
same,inhibition,"[6]; measured here: combination with cisplatin, at 5 µM, stronger effect = higher value",89.6%
same,inhibition,"[7]; BGB combo, at 5 µM",97.3%
same,inhibition,[7]; at 0.5 µM,42.9% (inactive)
same,inhibition,"[7]; cisplatin combo, at 5 µM",98.3%
same,inhibition,[7]; [21],43.5%
same,inhibition,[7]; [22],38.3%
same,inhibition,"[7]; single agent, at 5 µM",98.9%
same,inhibition,"[8]; BGB IC20 combo, at 0.005 µM",97.6%
same,inhibition,"[8]; BGB IC40 combo, at 0.005 µM",98.3%
same,inhibition,"[8]; BGB IC40 combo, at 0.05 µM",102%
same,inhibition,[8]; at 0.5 µM,-27.1% (inactive)
same,inhibition,"[8]; cisplatin combo, at 0.05 µM",102%
same,inhibition,"[8]; cisplatin combo, at 0.5 µM",-38.3%
same,inhibition,"[8]; cisplatin combo, at 5 µM",33.8%
same,inhibition,"[8]; measured here: 5 uM single agent, at 5 µM",11.6%
same,inhibition,[9]; at 0.5 µM,103% (active)
same,inhibition,[9]; [20],23.8%
same,inhibition,[9]; [23],101%
same,inhibition,"[9]; measured here: combination with cisplatin, at 5 µM",97.5%
same,inhibition,[10]; at 0.5 µM,91.8% (active)
same,inhibition,"[10]; measured here: with BGB IC20, at 0.5 µM",89.2%
same,inhibition,"[10]; measured here: with BGB IC20, at 5 µM",99.9%
same,inhibition,"[10]; measured here: with cisplatin IC20, at 0.5 µM",92.7%
same,inhibition,"[10]; measured here: with cisplatin IC20, at 5 µM",99.8%
same,inhibition,"[10]; single agent, at 5 µM",100%
same,inhibition,[11]; at 0.5 µM,41.6% (inactive)
same,inhibition,"[11]; measured here: combination with BGB at IC20, at 0.5 µM",72.6%
same,inhibition,"[11]; measured here: combination with cisplatin at IC20, at 0.5 µM",29.6%
same,inhibition,[12]; at 0.5 µM,64.6% (inactive)
same,inhibition,"[12]; measured here: combo with BGB at IC20, at 0.5 µM",57.2%
same,inhibition,"[12]; measured here: combo with cisplatin at IC20, at 0.5 µM",71.3%
same,inhibition,[13]; at 0.5 µM,74.6% (inactive)
same,inhibition,"[13]; measured here: inhibition with BGB combination, at 0.05 µM",9.81%
same,inhibition,"[13]; measured here: inhibition with cisplatin combination, at 0.05 µM",0.164%
same,inhibition,[14]; at 0.5 µM,57.8% (inactive)
same,inhibition,"[14]; measured here: BGB combination, at 0.5 µM",51.4%
same,inhibition,"[14]; measured here: BGB combination, at 5 µM",40.9%
same,inhibition,"[14]; measured here: cisplatin combination, at 0.5 µM",50.4%
same,inhibition,"[14]; measured here: cisplatin combination, at 5 µM",69.8%
same,inhibition,[15]; at 0.5 µM,32.3% (inactive)
same,inhibition,"[15]; cisplatin combination, at 0.5 µM",10%
same,inhibition,"[15]; cisplatin combination, at 5 µM",35.4%
same,inhibition,"[15]; measured here: BGB IC40 combination 0.05 uM, at 0.05 µM",15.5%
same,inhibition,"[15]; single agent, at 5 µM",89%
same,inhibition,[16]; at 0.5 µM,66.8% (inactive)
same,inhibition,"[16]; cisplatin combo, at 5 µM",71.7%
same,inhibition,"[16]; measured here: BGB IC40 combination, at 0.05 µM",52.8%
same,inhibition,[16]; [23],69.4%
same,inhibition,"[16]; single agent, at 5 µM",89.7%
same,inhibition,[17]; at 0.5 µM,80.7% (active)
same,inhibition,[17]; [21],72.6%
same,inhibition,[17]; [22],84.4%
same,inhibition,"[17]; single agent, at 0.05 µM",-55.9%
same,inhibition,"[17]; single agent, at 5 µM",99.8%
Cc1cc(Nc2ncc(Cl)c(Nc3ccccc3S(=O)(=O)C(C)C)n2)c(OC(C)C)cc1C1CCNCC1,AC50,[1],2950 nM (active)
same,AC50,[2],1320 nM (active)
same,AC50,[3],934 nM (active)
same,AC50,[4],1660 nM (active)
same,IC50,[5],3320 nM (active)
same,fold change,"[18]; stronger effect = lower value, cell number ratio, induced over uninduced",0.935 (inactive)
same,fold change,[18]; measured here: relative caspase fold change +Dox/-Dox,0.748
same,cell count,"[18]; measured here: total cells with miR-34 induction, stronger effect = lower value",3290
same,cell count,[18]; measured here: total cells without miR-34 induction,3520
same,z-score,"[19]; MELAS cybrid survival, CellTiter-Glo 48 h, stronger effect = higher value",-0.455 (inactive)
same,z-score,"[19]; Rieske KO mouse fibroblast survival, CellTiter-Glo 72 h",-0.428
